Test results reported in PubChem BioAssay (NCI).
Compounds without any hit were thinned out: in the full panel of roughly 83,000, 20% have a hit.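 The endpoint reported here, percent growth, reads 100 for growth as untreated, 0 for no net growth and -100 for all cells dead.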 Values without a mark were called inactive. The source made the active and inactive calls.

Each molecule was assayed on NCI-H322M lung (assay: NCI-60 one-dose screen, 48 h (100 = growth as untreated, 0 = no growth, -100 = all killed)). Conditions: 10 µM unless noted.
Method: Growth inhibition of the NCI-H322M human Non-Small Cell Lung tumor cell line is measured as a screen for anti-cancer activity. Cells are grown in 96 well plates and exposed to the test compound for 48 hours. Compounds are tested at a single concentration, which is 10^-5 M for most compounds. The reported endpoint is percent growth (GI% or GIPRCNT), where numbers from 0 - 100% represent growth inhibition, and numbers from -100% - 0 represent cell death. For example, a value of 40 represents 60% growth inhibition. A value of 0 means no net growth occurred over the course of the experiment. A value of -40 indicates 40% of cells at the beginning of the experiment died by the end of the experiment. A value of -100 means all cells are dead at the end of the experiment.
NCI-60 Human Tumor Cell Lines Screen was performed using the standard one-dose NCI protocol, which is described in more detail at https://dtp.cancer.gov/discovery_development/nci-60/default.htm.
Compounds with GIPRCNT values below 10 were considered active. Activity score was based on GIPRCNT using the following formula: […]
Score is 0 for GIPRCNT values of 100 or above, 50 for GIPRCNT values of 0, and 100 for GIPRCNT values of -100.
COc1cc2c(cc1OC)C(=O)/C(=C/c1cc(C)c(O)c(C)c1)S2 showed a growth of 50.4%.
Nc1ccccc1NC(=O)c1ccc(-n2nc(-c3ccccc3)c3ccccc32)cc1 gave a growth of 83.5%.
With Cc1c2cc[nH]c(=O)c2c(C)c2c1[nH]c1cc(OCCN3CCN(C)CC3)ccc12 the growth was 7.9% (active).
With COc1cc2c(-c3cc4c(cc3CNCCc3ccc5c(c3)OCO5)OCO4)cccc2c(OC)c1O the growth was 84.6%.
NS(=O)(=O)c1ccc(CCn2c(SCC(=O)c3ccc(Cl)cc3)nc3ccccc3c2=O)cc1 was tested, and the growth was 96.3%.
With CC(C)N1C(=O)S/C(=C2/SC(=O)N(C(C)C)C2=O)C1=O the growth was 93.4%.
With CC(=O)O[C@@H]1C2CCC3C(CC[C@@]4(C)C3CC[C@@H]4C(C)N(C)C)[C@@]2(C)CC[C@@H]1NC(=O)C=C(C)C (stereo not given in full) the growth was 13.1%.
With COc1ccc(C(=O)c2cc(C)c(OC)c(C)c2)c(OC)c1OC(=O)C(Cl)Cl the growth was 42.8%.
In the case of O=C(Cn1c[n+](CC(=O)c2ccc(-c3ccccc3)cc2)c2ccccc21)Nc1cccc2cccnc12, the growth is reported as 77.2%.
COc1cc2oc(-c3cccc(C(=O)Nc4ccccc4)c3)cc(=O)c2c(O)c1OC was tested, and the growth was 66.4%.
For O=C(CCN1CCCC1)Nc1ccc2c(Nc3ccc(Br)cc3)c3ccccc3nc2c1, the growth was -11.4% (active).
Work on CCNC(=O)Oc1ccc(/C(=C(\C)c2ccccc2)c2ccc(OCCN3CCCCC3)cc2)cc1 yielded a growth of 82.7%.
Molecule CNC(=O)c1cccc(Cn2nc(C)c(NC(=O)c3ccc(COc4ccc(C(F)(F)F)cc4C)cc3)c2C)c1 has a growth of 88%.
O=S(=O)(NCCNc1nccc(-c2c(-c3cccc(F)c3)nc3sccn23)n1)c1ccc(Cl)cc1 gave a growth of 65.5%.
COC(=O)N[C@H]1CCc2c(Cl)c(OC)c(OC)c(OC)c2-c2ccc(SC)c(=O)cc21 was tested, and the growth was 35.4%.
CCOC(=O)C1=C(CCl)NC(=O)NC1c1ccc2c(c1)OCO2 (stereo not given) gave a growth of 88.1%.
COc1ccc(/C=C/c2nc(Nc3ccc(S(=O)(=O)Nc4cc(C)on4)cc3)c3ccccc3n2)cc1 showed a growth of 37.3%.
With Nc1n[nH]c2cccc(C#Cc3cccc(C(=O)Nc4cc(CN5CCOCC5)cc(C(F)(F)F)c4)c3)c12 the growth was 62.1%.
CCOC(=O)[C@@H](C)C[C@H](Cc1ccccc1)NC(=O)c1csc([C@@H](C[C@H](C(C)C)N(C)C(=O)[C@@H](NC(=O)[C@H]2C[C@H](O[Si](C)(C)C(C)(C)C)CCN2C)C(C)C)OC(C)=O)n1 showed a growth of 25% [9.25 µM].
For CCOC(=O)[C@@H]1CCCN(S(=O)(=O)c2ccc(S(=O)(=O)N(CC)CC)c(F)c2)C1, the growth was 90.2%.
O=C(CCN1CCCC1)c1ccc([N+](=O)[O-])cc1 gave a growth of 101%.
In the case of CCN1CCN(CCNc2nccc(-c3c(-c4cccc(OC)c4)nc4occn34)n2)S1(=O)=O, the growth is reported as 111%.
CCN(CC)c1ccc(/C=N/NC(=O)CSc2nc3ccccc3c(=O)n2CCc2ccc(S(N)(=O)=O)cc2)c(O)c1 showed a growth of 29.4%.
Cc1ccc(C(=O)/C(=C\c2ccc([N+](=O)[O-])cc2)S(=O)Cc2ccc(Cl)cc2)cc1 (stereo not given) gave a growth of 80.3%.
CCCCCCCCCCCCCCCC[N+]1(C)CCN(SN2CC[N+](C)(CCCCCCCCCCCCCCCC)CC2)CC1 showed a growth of 80.3%.
O=C(CCN1CCCC1)Nc1ccc2c(NCCCCc3ccccc3)c3ccccc3nc2c1 was tested, and the growth was -24.8% (active).
With O=C(CSc1nc2ccccc2[nH]1)NCc1ccccc1 the growth was 97.4%.
Molecule Cc1ccc(S(=O)(=O)Nn2c3c(cc(-c4nc5ccccc5s4)c2=O)CCCCCC3)cc1 has a growth of 100%.
For COc1ccc(-c2[nH][nH]c(=O)c2-c2nc3ccccc3s2)cc1, the growth was 100%.
CN1CCN(C(=O)[C@]23CCC(C)(C)C[C@H]2C2=CC[C@@H]4[C@@]5(C)C/C(=C/c6cccnc6)C(=O)C(C)(C)[C@@H]5CC[C@@]4(C)[C@]2(C)CC3)CC1 was tested, and the growth was 96.3%.
CCN(CC)CCCC(C)Nc1cc(O)cc2cccnc12 (stereo not given) was tested, and the growth was 110%.
Molecule CCNC(=O)Oc1ccc(/C(=C(\C)c2ccccc2)c2ccc(OCCN(CC)CC)cc2)cc1 has a growth of 99%.
Molecule Nc1c(C(=O)Nc2cccc3cnccc23)sc2nc3c(cc12)C(=O)CCC3 has a growth of 102%.
Cc1ccc(/C=C(/C#N)n2nnc3cccc(F)c32)cc1 was tested, and the growth was 16.3%.
Cc1cccc(-c2cn3ccnc3c(-c3ccc4ncn(Cc5ccccc5)c4c3)n2)c1 was tested, and the growth was 101%.
Molecule CN(C)c1ccc(C2C(C#N)=C(/N=C/c3ccccc3)Oc3c2ccc2ccccc32)cc1 (stereo not given) has a growth of 98.5%.
Work on COC(=O)CNC(=O)[C@]12CCC(C)(C)C[C@H]1C1=CC[C@@H]3[C@@]4(C)Cc5c([nH]c6ccccc56)C(C)(C)[C@@H]4CC[C@@]3(C)[C@]1(C)CC2 yielded a growth of 91.6%.
In the case of CN(C)c1ccc(Nc2c3ccccc3nc3cc(NC(=O)CCN4CCCC4)ccc23)cc1, the growth is reported as -14.6% (active).
With C#CCNC(=O)c1cccc2c1cc(C)n2-c1nc2c(c(NCc3ccccc3)n1)CCCC2 the growth was -4.53% (active).
COC(=O)C1=C(C(=O)ON)[C@@H]2C=C[C@@]1([C@@H](Cc1ccccc1)Nc1ccccc1)O2 gave a growth of 99.5%.
